# From PubChem BioAssay AID932 (The Scripps Research Institute Molecular Screening Center, 2007)
# Out of some 200,000 compounds screened, about 5,100 (2.5%) were called active. The list comes from a sample in which actives are over-represented; it also holds similar structures and randomly drawn compounds. Unmarked numbers belong to inactive results.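 How the source made its calls: active means activation above the screen-wide mean activation plus 3 SD (cut at about 130% in these data); inactive means the rest.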
# Assay: STAT1 signaling activators, primary screen, cell-based, HTS, luciferase reporter (AID 932);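 further: raw ratio to IFN-gamma control signal so 100% means no change and 0% no light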
# Conditions: NIH 3T3 STAT1-luciferase reporter, IFN-gamma, luminescence; at 5.5 µM; active compounds read high; 100% = IFN-gamma alone, no compound
row,SMILES,activation (% of control)
1,CCc1nnc(NS(=O)(=O)c2ccc(NC(=S)NC(=O)c3cccs3)cc2)s1,109%
2,COc1ccc(C(=O)Nc2nc(-c3ccc(S(=O)(=O)N4CCOCC4)cc3)cs2)cc1,85.1%
3,CCCNC(=O)c1c(Cl)cnn1-c1ccc(C)cc1,142% (active)
4,O=[N+]([O-])c1ccc(NCCCO)c(C(F)(F)F)c1,105%
5,CC(C)(C)c1ccc(/C=C/C(=O)Nc2ncccn2)cc1,138% (active)
6,O=C(NCc1cccnc1)c1cccc(-c2cc3ccccc3oc2=O)c1,97.6%
7,O=C(Nc1ccc2nc3n(c(=O)c2c1)CCCCC3)c1ccccc1Cl,101%
8,COc1cc(C)c(Cl)cc1S(=O)(=O)n1ccnc1,92.5%
9,CCOC(=O)c1sc2nc(SC)nc(-c3ccccc3)c2c1N,90%
10,Cc1nonc1C(=O)N/N=C/c1ccc(O)cc1,135% (active)
11,Cc1ccc(NC(=S)NC(=O)c2ccc(-c3ccccc3)cc2)c(C)c1,92%
12,CCOc1ccc2nc(Nc3nc4ccc(NC(C)=O)cc4s3)sc2c1,106%
13,CCOC(=O)c1ccc(NC(=S)N2CCCC2)cc1,100%
14,c1n[nH]c(NCc2ccc3c(c2)OCO3)n1,89.7%
15,O=C(CN1C(=O)c2cccc3cccc(c23)C1=O)N1CCCCC1,89.3%
16,Cc1ccccc1NCC(=O)N/N=C\c1ccc([N+](=O)[O-])s1,92.7%
17,COC(=O)c1sc(NC(=O)c2ccc(OC)cc2OC)nc1C,75.1%
18,CC(C)C(NC(=O)c1ccc(Cl)cc1)C(=O)O (centres undefined),110%
19,Cc1ccc(OCCOCCOc2ccc(Br)cc2/C=N\NC(=O)c2ccncc2)cc1,102%
20,CC(C)NC(=O)/C(C#N)=C\c1ccc(N(C)C)c(Br)c1,100%
21,CCN(CC)C(=O)c1sc2nc(-c3ccccc3)ccc2c1N,146% (active)
22,CC(C)(C)c1ccc(/C=C/C(=O)NC2CCS(=O)(=O)C2)cc1 (centres undefined),104%

row,SMILES,activation (% of control)
1,O=C(c1ccc(Cl)cc1)c1cnc(Nc2ccccc2)s1,119%
2,O=C(N1CCCC1)C12CC3CC(C1)CC(C(=O)N1CCCC1)(C3)C2,99.8%
3,O=c1c2c(nc3n1CCCCC3)sc1c(O)cccc12,104%
4,Cc1nn(-c2ccccc2)c2c1C(c1cccc([N+](=O)[O-])c1)N(c1ccccc1)C(=O)N2 (centres undefined),97.4%
5,COc1ccc(/C=N/NC(=O)C(C)N(c2ccc(OC)cc2)S(C)(=O)=O)cc1 (centres undefined),100%
6,C/C(=N\NS(=O)(=O)c1ccc(Cl)cc1)c1ccc(NC(=O)c2ccco2)cc1,142% (active)
7,CC(C)C(=O)Nc1cccc(NC(=O)c2ccc([N+](=O)[O-])cc2Cl)c1,112%
8,O=C(Nc1ccc2c(c1)C(=O)OC2)Nc1cccc2ccccc12,93.7%
9,O=C(Nc1ccn(Cc2ccccc2F)n1)c1ccc(COc2ccc(Cl)cc2Cl)o1,105%
10,O=C(/C=C/c1ccc(Cl)cc1)Nc1ccc(S(=O)(=O)Nc2ncccn2)cc1,107%
11,O=C(Nc1cc2ccccc2oc1=O)C1CCCCC1,149% (active)
12,O=C(c1cccs1)n1nc(NCc2ccccc2)nc1NCc1ccccc1,107%
13,CCNC(=S)NNC(=O)C1CCN(Cc2ccccc2)CC1,90.4%
14,N#Cc1c(NC(=O)C2CC(Cl)=CCC2C(=O)O)sc2c1CCCCC2 (centres undefined),103%
15,CCc1cc2c(=O)c(-c3nc4ccccc4n3C)c(CCCC(=O)O)oc2cc1OC(=O)C(C)(C)C,90.5%
16,COCC(=O)N=Nc1c(O)[nH]c2ccccc12,110%
17,N=C1C(=O)OCC1c1ccccc1NC(=O)CN1CCCCC1 (centres undefined),86.4%
18,CCOC(=O)C1(Cc2ccccc2C(F)(F)F)CCN(C(=O)c2cc(C)n(C)n2)CC1,131% (active)
19,COc1cccc(-n2c(=O)c3c(C)c(C(=O)N(C)C)sc3n(CC(=O)NCCc3ccc(OC)c(OC)c3)c2=O)c1,97.9%
20,CN1C(=O)c2ccc(NC(=O)C3CCCCC3)cc2C1=O,99.6%
21,CCOc1cc(/C=N/O)ccc1OCc1ccccc1F,104%
22,CC(=O)COc1ccc2c(-c3ccccc3)cc(=O)oc2c1,109%

row,SMILES,activation (% of control)
1,CCOC(=O)CNC(=O)c1nn(-c2cccc(OC)c2)c(=O)c2ccccc12,130% (active)
2,CCCNC(=O)c1ccc(Cl)c(Cl)c1,98.4%
3,CCS(=O)(=O)Nc1cccc(-c2cc(-c3ccccc3)c3cc(C)ccc3n2)c1,96.5%
4,Cc1ccc(S(=O)(=O)NCCN2CCOCC2)cc1C,96.1%
5,COc1ccc(OC)c(/C=C/C(=O)OCC(=O)Nc2ccc3c(c2)OCCO3)c1,98.4%
6,Cc1cccc(N2CCN(S(=O)(=O)c3ccc4[nH]c(=O)c(=O)[nH]c4c3)CC2C)c1 (centres undefined),99.2%
7,O=C(NCCc1c[nH]c2ccccc12)c1cc2ccccc2oc1=O,143% (active)
8,Cc1ccn(-c2cccc(-n3ccc(C)n3)n2)n1,135% (active)
9,CCn1c(C)nc2cc(C(=O)NNS(=O)(=O)c3ccc(C)cc3C)ccc21,95%
10,Cc1ccc(NC(=O)Nc2cccc(C(F)(F)F)c2)nc1,129% (active)
11,O=C(OCC(=O)c1c[nH]c2ccccc12)c1cccc(O)c1,93.7%
12,Cc1ccccc1C(=O)Nc1ccc(N2CCCCCC2)cc1,141% (active)
13,COc1ccc2c(c1)CC[C@@H]1[C@@H]2CC[C@]2(C)C(=O)CC[C@@H]12,106%
14,O=C1CN(C(=O)COC(=O)c2cnc(Cl)c(Cl)c2)c2ccccc2N1,92.8%
15,COc1ccc(CC(=O)NCc2nnc(SCC(=O)Nc3nccs3)n2C)cc1,91.2%
16,O=C(NCCc1c[nH]c2ccccc12)C(=O)NCC1CCCO1 (centres undefined),109%
17,Cc1cc2nc(-c3ccc(NC(=O)c4cccnc4)cc3)oc2cc1C,137% (active)
18,Cc1ccc(NC(=O)c2ccc(S(=O)(=O)NCC3CCCO3)cc2)cc1C (centres undefined),103%
19,O=C(Nc1ccccc1)c1cccnc1Nc1ccccc1,99.2%
20,CCCc1nnc(NC(=O)c2cccs2)s1,115%
